The whole screen tested about 400,000 compounds, of which about 2,100 (0.53%) were called active. Roughly 14% stayed inconclusive and do not appear here. The rule behind the calls is not given here. The list comes from a sample in which actives are over-represented; it also holds similar structures and randomly drawn compounds.
Each molecule was assayed against Ataxin-2 (Homo sapiens) (UniProt Q99700) (assay: qHTS for Inhibitors of ATXN expression.).
Format: functional

Sequence of Ataxin-2 (Homo sapiens) (Q99700 whole entry): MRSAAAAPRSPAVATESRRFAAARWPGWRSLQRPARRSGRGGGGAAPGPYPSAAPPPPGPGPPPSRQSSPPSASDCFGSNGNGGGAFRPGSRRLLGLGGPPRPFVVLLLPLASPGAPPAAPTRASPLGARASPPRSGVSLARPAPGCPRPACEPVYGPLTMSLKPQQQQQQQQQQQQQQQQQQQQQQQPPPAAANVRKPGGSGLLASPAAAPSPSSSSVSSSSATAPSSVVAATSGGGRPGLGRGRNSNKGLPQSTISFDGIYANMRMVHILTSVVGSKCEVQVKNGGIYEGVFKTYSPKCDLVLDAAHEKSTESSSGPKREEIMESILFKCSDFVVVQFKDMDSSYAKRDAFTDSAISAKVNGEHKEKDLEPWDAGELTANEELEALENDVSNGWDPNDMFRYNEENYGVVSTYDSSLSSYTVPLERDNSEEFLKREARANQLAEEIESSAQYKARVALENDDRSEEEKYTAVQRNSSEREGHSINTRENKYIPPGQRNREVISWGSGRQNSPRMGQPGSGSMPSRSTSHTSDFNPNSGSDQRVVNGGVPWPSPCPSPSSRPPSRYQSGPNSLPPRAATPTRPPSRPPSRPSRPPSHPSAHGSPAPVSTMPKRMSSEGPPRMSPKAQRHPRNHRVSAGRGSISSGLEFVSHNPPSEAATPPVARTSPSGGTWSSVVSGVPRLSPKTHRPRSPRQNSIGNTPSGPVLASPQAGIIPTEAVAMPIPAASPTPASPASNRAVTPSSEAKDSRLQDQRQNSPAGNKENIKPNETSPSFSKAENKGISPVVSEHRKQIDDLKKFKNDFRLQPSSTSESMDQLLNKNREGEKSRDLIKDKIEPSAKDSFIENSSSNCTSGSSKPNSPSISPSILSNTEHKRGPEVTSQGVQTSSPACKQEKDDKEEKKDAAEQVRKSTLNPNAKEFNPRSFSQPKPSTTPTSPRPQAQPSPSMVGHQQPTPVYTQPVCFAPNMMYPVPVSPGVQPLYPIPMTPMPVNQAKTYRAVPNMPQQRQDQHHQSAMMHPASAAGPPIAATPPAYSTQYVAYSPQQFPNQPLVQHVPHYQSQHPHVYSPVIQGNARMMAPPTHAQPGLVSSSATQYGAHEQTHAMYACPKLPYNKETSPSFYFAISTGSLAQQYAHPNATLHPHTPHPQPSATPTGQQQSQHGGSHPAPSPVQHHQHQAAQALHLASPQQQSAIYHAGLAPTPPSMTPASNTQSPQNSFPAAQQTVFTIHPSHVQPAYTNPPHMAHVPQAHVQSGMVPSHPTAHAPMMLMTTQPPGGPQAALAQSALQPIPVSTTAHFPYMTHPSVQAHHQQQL

| SMILES | Potency |
| --- | --- |
| COCCCn1c(C(=O)NC2CCCCC2)cc2c(=O)n3cccc(C)c3nc21 | inactive |
| COCc1cc(O)nc(-c2ccc(C(F)(F)F)cc2)n1 | inactive |
| Cc1nn(CC(=O)N2CCN(c3ccc(Cl)cc3)CC2)c(=O)c2cccn12 | inactive |
| COC(=O)C1=C(C)N(Cc2ccccc2)C(NCC(C)C)=N[C@H]1c1cccc(F)c1 | 31.6 µM (active) |
| COc1cc(/C=C2/SC(=S)N(c3c(C)n(C)n(-c4ccccc4)c3=O)C2=O)ccc1O | 31.6 µM (active) |
| Cn1c(=O)c2c(nc(Oc3cccc(Br)c3)n2C)n(C)c1=O | inactive |
| CN(C)c1ccc(C2C3CCCc4ccccc4C3=NN2C)cc1 (stereo unspecified) | inactive |
| Nc1ccc(/N=N\c2ccccc2)c(N)n1 | inactive |
| COc1ccc(CC(=O)NNC2=Nc3cccc4cccc2c34)cc1 | inactive |
| C[C@H]1C(c2ccc(F)cc2)=NN(c2ccccc2)[C@@H]1CO | inactive |
| CC(C)C(NC(=O)c1c(F)cccc1F)C(=O)NCCc1ccc(S(N)(=O)=O)cc1 (stereo unspecified) | inactive |
| Cc1ccc(COc2ccsc2C(=O)NN)cc1 | inactive |
| Cc1nc2nc(SCc3ccccc3)nn2c(O)c1CCC(C)C | inactive |
| O=C(O)c1ccc(NC2=C/C(=N/S(=O)(=O)c3cccs3)c3ccccc3C2=O)cc1 | 22.4 µM (active) |
| COc1cc(/C=C(\C#N)c2nc3cc(C)ccc3[nH]2)ccc1OCc1ccc(C)cc1 | inactive |
| CN(Cc1ccccc1OCCO)CC1CCCN(CCc2ccc(Cl)cc2)C1 (stereo unspecified) | inactive |
| COc1ccc(CN(C)CC(=O)Nc2ccc(SC(F)F)cc2)cc1OC | inactive |
| CCOC(=O)c1cc2c(=O)n3ccccc3nc2n(CCCOC)/c1=N\C(C)=O | inactive |
| CCOc1ccc(NC(=O)c2cn(CC(C)C)c(=O)c3c2c2ccccc2n3C)cc1 | 17.8 µM (active) |
| COc1ccc(OC)c(/C=C/C(=O)Nc2ccc(C(=O)OCCC(C)C)cc2)c1 | inactive |
| CCN(CC)CC(=O)Nc1sc(C)c(C)c1C(=O)c1ccc(C)cc1 | inactive |
| O=C1CCCc2nc3c(cc21)C(O)Oc1c-3ccc2ccccc12 (stereo unspecified) | inactive |

| SMILES | Potency |
| --- | --- |
| N=c1c(C(=O)NCC2CCCO2)cc2c(=O)n3ccccc3nc2n1Cc1cccnc1 (stereo unspecified) | inactive |
| Cc1ccc(/C=C2/SC(=S)N(CCC(=O)N3CCN(C)CC3)C2=O)cc1 | 11.9 µM (active) |
| N#Cc1ccc(C(=O)CSc2nnc(O)n2-c2cccnc2)cc1 | inactive |
| COc1ccc(C2CC(c3ccccc3Cl)=NN2c2ccc(S(N)(=O)=O)cc2)cc1 (stereo unspecified) | inactive |
| COc1cc(N2N=C(c3ccccc3)CC2c2ccccc2)c(C=O)cc1C=O (stereo unspecified) | inactive |
| O=C(O)c1cc2cccc(S(=O)(=O)N3CCCCC3)c2cc1O | inactive |
| O=C(N/N=C1/C(=O)c2cccc3cccc1c23)c1ccc(Cl)cc1 | 35.5 µM (active) |
| CCOc1cc(-c2noc(-c3ccncc3)n2)cc(Br)c1OC | 44.7 µM (active) |
| Cc1c(CCOC(=O)C23CC4CC(CC(C4)C2)C3)sc[n+]1CC#N | 31.6 µM (active) |
| O=S(=O)(O)c1cccc2cccc(Nc3ccccc3)c12 | inactive |
| CCNc1cccc2c1C(=O)N(C)C2=O | inactive |
| CCc1nnc(NS(=O)(=O)c2ccc(Nc3ccc([N+](=O)[O-])c4nonc34)cc2)s1 | 17.8 µM (active) |
| COc1cccc(-c2ccc3c(N)c(C(=O)NCc4ccc(Cl)cc4)sc3n2)c1 | inactive |
| CCOc1cc(CNCCCN2CCOCC2)cc(Br)c1OCC(=O)Nc1cccc(C(F)(F)F)c1 | 20 µM (active) |
| COCCCC1CCN(C(=O)C2CCC(=O)N(CCCc3ccccc3)C2)CC1 (stereo unspecified) | inactive |
| CCCOc1ccc(N2CC(C(=O)NCCc3ccc(OC)c(OC)c3)CC2=O)cc1 (stereo unspecified) | inactive |
| CCC(C)n1c(=N)c(C#N)cc2c(=O)n3cccc(C)c3nc21 (stereo unspecified) | inactive |
| O=C(Cc1ccccc1)N/N=C/c1cc(Br)cc(Cl)c1O | inactive |
| C=C(C)COc1ccc(-c2ncncc2-c2ccc(Br)cc2)c(O)c1 | inactive |
| O=C(CSc1nnc(-c2cccc(Br)c2)o1)N1CCNC1=O | inactive |
| COc1cccc(CNc2nc(NCc3cccs3)nc3ccsc23)c1 | 39.8 µM (active) |
| COc1cccc(Nc2nc(C(N)C3CCCCC3)cs2)n1 (stereo unspecified) | 39.8 µM (active) |

| SMILES | Potency |
| --- | --- |
| CC(=O)c1sc2nc(C)c3c(c2c1N)CCCC3 | inactive |
| CCOc1ccccc1NC(=O)CN1C(=O)COc2ccccc21 | inactive |
| CCN(CC)S(=O)(=O)c1ccc(N2CCCC2)c(NS(=O)(=O)c2cccs2)c1 | inactive |
| Cc1[nH]c2ccccc2c1C(=O)CSc1ccc(Cl)cc1 | inactive |
| O=c1oc2cc(O)ccc2cc1S(=O)(=O)c1ccccc1 | inactive |
| CCN(CC)C(=O)c1cccc(-c2csc(C(O)c3ccccc3)n2)c1 (stereo unspecified) | 35.5 µM (active) |
| COc1cc(/C=C/C(=O)OCC(=O)NC2CCS(=O)(=O)C2)ccc1OC(F)F (stereo unspecified) | inactive |
| N=c1c2c(ncn1Cc1ccco1)Oc1ccc3ccccc3c1C2c1ccccc1 (stereo unspecified) | 12.6 µM (active) |
| COc1ccc(/C(C)=N/Nc2nc3ccccc3n3cnnc23)cc1OC | inactive |
| Cc1ccc(-c2cc(C(=O)NN3CCOCC3)c3cc(Br)ccc3n2)o1 | inactive |
| COc1ccc(CNC(=O)COC(=O)c2ccc(OCC3CCCO3)cc2)cc1 (stereo unspecified) | inactive |
| COc1ccc(C2C3=C(CC(C)(C)CC3=O)N(C)C3=C2C(=O)CC(C)(C)C3)cc1 | inactive |
| CCCCN(C)S(=O)(=O)c1ccc(C(=O)Nc2sc3c(c2C(N)=O)CC(C)(C)NC3(C)C)cc1 | inactive |
| CC(C)C[C@H](N)c1nnc(S(=O)(=O)Cc2cccc(F)c2)o1 | 39.8 µM (active) |
| O=C1C=CC2(O[C@H](c3ccccc3)[C@@H](c3ccccc3)O2)[C@H](Sc2ccccc2O)C1 | 2 µM (active) |
| CC1CCCCN1CCCNC(=O)c1[nH]c2ccccc2c1Sc1ccc(Cl)cc1 (stereo unspecified) | 39.8 µM (active) |
| Cc1cc2c(NC(=O)CC(C)(C)CC(=O)O)cccc2nn1 | inactive |
| CCOC(=O)COc1ccc2c(C#N)c3ccccn3c2c1 | inactive |
| COc1ccc2c(Cl)c(C(=O)NN3CCN(C)CC3)sc2c1 | inactive |
| COc1ccc(Sc2ccc(-c3nc4cnccn4c3NC3CCCCC3)cc2OC)cc1 | inactive |
| O=c1oc2cc(O)ccc2cc1-c1ccccc1 | inactive |
| O=C1C2CC(O)CN2C(=S)N1Cc1ccccc1 (stereo unspecified) | inactive |

| SMILES | Potency |
| --- | --- |
| N#Cc1ccc2sn(-c3ccccc3)c(=O)c2c1 | 22.4 µM (active) |
| CCCc1cc(C(=O)Cc2nc3ccccc3s2)c(O)cc1O | inactive |
| CCN(CC)CCNC(=O)c1[nH]c2ccccc2c1Sc1ccc(Cl)cc1 | 28.2 µM (active) |
| CCOC(=O)C1CCN(C(c2ccc(OC)c(OC)c2)c2sc3nc(C)nn3c2O)CC1 (stereo unspecified) | inactive |
| O=C(CCNC(=O)c1ccccc1)Nc1nc2ccccc2s1 | inactive |
| CCN(CCCNC(=O)c1cc2cc3ccc(OC)cc3nc2s1)c1cccc(C)c1 | 39.8 µM (active) |
| CC(=O)Nc1ccc(NC(=O)CC2CCCC2)cc1 | inactive |
| O=C(O)/C=C/c1nc(-c2ccccc2)n2ccccc12 | inactive |
| Cc1ccc(-c2ccc(/C=C3\SC(N4CCOCC4)=NC3=O)o2)cc1 | inactive |
| COC(=O)[C@]12CCCCC=C1N(CCC1=CCCCC1)C(=O)[C@H](CC(=O)NCc1cccc3ccccc13)C2 | 25.1 µM (active) |
| CCn1nc(C(=O)Nc2nc(-c3ccccn3)cs2)c2ccccc2c1=O | 31.6 µM (active) |
| O=C(Nc1ccccc1)Nc1ccc2ncoc2c1 | inactive |
| Cc1ccc(NC(=O)NN2CCOCC2)cc1 | inactive |
| CN(C)c1ccc(-c2ccc3c(=O)c4ccccc4n(C)c3c2)cn1 | inactive |
| Cc1[nH]n(-c2ccc(Cl)cc2)c(=O)c1N=Nc1cccnc1 | inactive |
| O=C(Cn1c(SCCOc2ccc(Cl)cc2)nc2ccccc21)N1CCCCC1 | 39.8 µM (active) |
| O=C1Cc2ccccc2C(=O)N1Cc1cccc(Cl)c1 | inactive |
| COCCN1C=C(C(=O)OC)C(c2ccccc2C(F)(F)F)C(C(=O)OC)=C1 | inactive |
| COc1ccccc1Cc1c(-c2ccc(OC)c(OC)c2)nc2ccc(Cl)cn12 | 39.8 µM (active) |
| CCOC(=O)/C(=C\C=C1/Sc2ccccc2N1CC)C(C)=O | inactive |
| CS(=O)(=O)c1ncc(Cl)c(C(=O)N(Cc2ccc(Cl)cc2)Cc2ccco2)n1 | 6.31 µM (active) |
| NC(Cc1ccccc1)c1csc(Nc2nncc3ccccc23)n1 (stereo unspecified) | inactive |

| SMILES | Potency |
| --- | --- |
| C[N+](C)(C)CCC(=O)N1C/C(=C/c2ccccc2)C(=O)/C(=C\c2ccccc2)C1 | 8.44 µM (active) |
| CC(=O)Nc1ccc(S(=O)(=O)NC(C)C(=O)NCC(c2ccco2)N2CCCCC2)cc1 (stereo unspecified) | inactive |
| CSC1=NN(c2ccccc2)CN(c2ccccc2)N1C | inactive |
| CCn1c(=O)cc(OCC(=O)N2CCN(c3ccc(C)cc3)C(C)C2)c2ccccc21 (stereo unspecified) | 28.2 µM (active) |
| CCCC(/C=C/c1ccc(OC(C)=O)cc1)=C1/c2ccccc2C(=O)N1c1ccccc1 | inactive |
| COc1cc(CCNC2=CC(=O)c3ncccc3C2=O)ccc1O | 16.8 µM (active) |
| CN(C)C(CN=C(S)Nc1cccc(Cl)c1)c1cccnc1 (stereo unspecified) | inactive |
| Clc1cccc(N/N=C/c2ccc(N3CCOCC3)s2)c1 | 39.8 µM (active) |
| COc1cc(OC)c(C(=O)OC(C)C(=O)Nc2cc(C(F)(F)F)ccc2Cl)cc1OC (stereo unspecified) | inactive |
| Cc1cccc(C)c1OCC(O)CNC(C)c1ccccc1 (stereo unspecified) | inactive |
| Cc1cc(/C=C(\C#N)C(=O)Nc2ccccc2F)c(C)[nH]1 | inactive |
| COc1ccc(N/C=C2/C(=O)N(c3cccc(C)n3)C(=O)c3ccccc32)c(OC)c1 | inactive |
| COc1cccc(/C=C/c2ccc3cccc(O)c3n2)c1OC | inactive |
| COC(=O)c1c(C)[nH]c(C(=O)NCCc2ccc(S(N)(=O)=O)cc2)c1C | inactive |
| C=COC(=O)c1sc2nc(C)cc(C)c2c1N | inactive |
| COC(=O)Cc1c(C)c2c(O)cc(C)cc2oc1=O | inactive |
| O=C(CCS(=O)(=O)c1ccc(F)cc1)Nc1nc(-c2ccncc2)cs1 | 39.8 µM (active) |
| Cc1ccc(-n2[nH]c(C)c(/C=N/Nc3ccc([N+](=O)[O-])cc3[N+](=O)[O-])c2=O)cc1 | 14.1 µM (active) |

From ChEMBL document CHEMBL1201862, “PubChem BioAssay data set” (2004)
